Bioassay records: PubChem, The Scripps Research Institute Molecular Screening Center
An excerpt weighted towards active compounds, which were near 2.3% of everything screened.
PAD4 FP inh = blocks human protein arginine deiminase 4 | inhibition, % at 6.36 µM | 330,000 tested, 0.41% active | AID 485272 | Q9UM07 | recombinant PAD4, RCA probe fluorescence polarization;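 active = percent inhibition above a cutoff equal to the mean of all tested compounds plus 3 SD, cut at about 15% in these data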
PME-1 inh = PME-1 (human) inhibition; AID 2130; recombinant PME-1, FP-Rh probe fluorescence polarization; 320,000 tested, 0.53% active; Q9Y570; inhibition, % at 5.9 µM;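 active = inhibition above the campaign mean of all compounds plus 3 SD, cut at about 26% in these data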;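 also: competitive labeling of PME-1 active site by serine hydrolase directed probe; inhibitors block probe labeling so polarization falls and inhibition rises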
GSTO1 counter = counter-screen for RBBP9 inhibitors: inhibitors of human GSTO1 | 300,000 tested, 1.1% active | inhibition, % at 5.96 µM | recombinant GSTO1, activity-based probe fluorescence polarization | AID 1974;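 active = inhibition above the campaign mean inhibition plus 3 SD, cut at about 35% in these data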
Target sequence (P78417 whole entry, looked up): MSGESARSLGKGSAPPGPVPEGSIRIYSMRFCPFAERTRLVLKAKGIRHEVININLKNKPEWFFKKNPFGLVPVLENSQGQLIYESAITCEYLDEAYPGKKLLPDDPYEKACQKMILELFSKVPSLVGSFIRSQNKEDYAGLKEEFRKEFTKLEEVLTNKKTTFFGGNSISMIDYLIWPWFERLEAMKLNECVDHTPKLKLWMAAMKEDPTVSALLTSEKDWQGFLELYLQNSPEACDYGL
Fam108B inh = blocks mouse Fam108B hydrolase in RBBP9 counter-screen. recombinant Fam108B, FP-Rh probe fluorescence polarization. inhibition, % at 9.51 µM. 300,000 tested, 0.33% active;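 active = inhibition above the screen mean inhibition plus 3 SD, computed separately per campaign, cut at about 18% in these data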;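 also: inhibitors lower polarization as less probe binds the enzyme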
pPAFAH FP inh = inhibitors of human plasma PAF acetylhydrolase (pPAFAH); Q13093; recombinant pPAFAH, FP-rhodamine probe fluorescence polarization; inhibition, % at 3.39 µM; 330,000 tested, 1.5% active;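 active = inhibition above the mean inhibition across the screen plus 3 SD, cut at about 25% in these data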;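 also: inhibitors block binding of the rhodamine activity-based probe so polarization drops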
Target sequence (Q13093 whole entry, looked up): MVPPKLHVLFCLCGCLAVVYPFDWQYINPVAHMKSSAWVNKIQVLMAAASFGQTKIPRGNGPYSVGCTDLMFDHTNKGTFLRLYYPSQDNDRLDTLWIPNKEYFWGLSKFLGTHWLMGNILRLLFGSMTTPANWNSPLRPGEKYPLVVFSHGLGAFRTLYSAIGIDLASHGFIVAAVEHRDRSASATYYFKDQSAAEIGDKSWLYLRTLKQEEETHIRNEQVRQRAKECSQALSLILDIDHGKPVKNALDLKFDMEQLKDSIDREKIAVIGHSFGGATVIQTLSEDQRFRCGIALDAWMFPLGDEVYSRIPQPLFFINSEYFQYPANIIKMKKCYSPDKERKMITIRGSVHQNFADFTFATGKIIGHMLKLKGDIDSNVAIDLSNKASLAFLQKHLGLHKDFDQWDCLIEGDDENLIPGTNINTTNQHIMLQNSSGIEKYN
Numbers stand for hits.

How did Clc1ccc(C(c2ccc(Cl)cc2)n2cc[n+](CC(OCc3ccc(Cl)cc3Cl)c3ccc(Cl)cc3Cl)c2)cc1 (stereo not given) do in these assays?
PAD4 FP inh: inactive; PME-1 inh: inactive; GSTO1 counter: inactive; Fam108B inh: inactive; pPAFAH FP inh: inactive

How did Cn1cnc(CCN)c1 do in these assays?
PAD4 FP inh: inactive; PME-1 inh: inactive; GSTO1 counter: inactive; Fam108B inh: inactive; pPAFAH FP inh: inactive

Results for COc1ccc(Cn2c(N)c(C(=O)NCc3ccco3)c3nc4ccccc4nc32)cc1OC ?
PAD4 FP inh: inactive; PME-1 inh: inactive; GSTO1 counter: 53; Fam108B inh: inactive; pPAFAH FP inh: inactive

How did c1cncc(C2Nc3cccc4cccc(c34)N2)c1 do in these assays?
PAD4 FP inh: inactive; PME-1 inh: inactive; GSTO1 counter: 64; Fam108B inh: inactive; pPAFAH FP inh: inactive

How did Cc1cc(NC(=O)COC(=O)c2c(C)nn(Cc3ccccc3)c2C)no1 do in these assays?
PAD4 FP inh: inactive; PME-1 inh: inactive; GSTO1 counter: inactive; Fam108B inh: inactive; pPAFAH FP inh: inactive

How did COc1ccc2c(c1)c(C(=O)O)c(C)n2CC(C)C do in these assays?
PAD4 FP inh: inactive; PME-1 inh: inactive; GSTO1 counter: inactive; Fam108B inh: inactive; pPAFAH FP inh: inactive

Results for COc1c2c(cc3c1OCO3)CC[N+](C)=C2 ?
PAD4 FP inh: inactive; PME-1 inh: inactive; GSTO1 counter: inactive; Fam108B inh: inactive; pPAFAH FP inh: inactive

What do the screens show for `Nc1c(C(=O)NCC2CCCO2)c2nc3ccccc3nc2n1Cc1ccco1` (stereo not given)?
PAD4 FP inh: inactive; PME-1 inh: inactive; GSTO1 counter: inactive; Fam108B inh: inactive; pPAFAH FP inh: 25

How did COCCOC(=O)c1c(N)n(Cc2ccc(OC)cc2)c2nc3ccccc3nc12 do in these assays?
PAD4 FP inh: inactive; PME-1 inh: inactive; GSTO1 counter: inactive; Fam108B inh: inactive; pPAFAH FP inh: inactive

Results for C[C@]12CCC3C(CC[C@H]4C[C@@H](O)CC[C@]34C)C1CC[C@@H]2OC(=O)[C@H](N)CCCCN (stereo not given in full) ?
PAD4 FP inh: inactive; pPAFAH FP inh: inactive

Results for Cc1ccc(-c2cc(-c3ccc(C)cc3)[n+](-c3ccc(C(=O)O)cc3)c(-c3ccc(C)cc3)c2)cc1 ?
PAD4 FP inh: inactive; PME-1 inh: inactive; GSTO1 counter: inactive; Fam108B inh: inactive; pPAFAH FP inh: inactive

Results for C/C(CC(c1ccccc1)c1c(O)c2ccccc2oc1=O)=N\Nc1ccc([N+](=O)[O-])cc1[N+](=O)[O-] (stereo not given) ?
PAD4 FP inh: inactive; PME-1 inh: inactive; GSTO1 counter: 37; Fam108B inh: inactive; pPAFAH FP inh: inactive

Results for CN1CC(C#N)C2(O)c3ccccc3CCC2C1 (stereo not given) ?
PAD4 FP inh: inactive; PME-1 inh: inactive; GSTO1 counter: inactive; Fam108B inh: inactive; pPAFAH FP inh: inactive

Results for COC(=O)C1=C(c2cccc(OCc3ccccc3)c2)C[C@@H]2CC[C@H]1N2C(=O)NCc1cc(C)oc1C(F)(F)F ?
PAD4 FP inh: inactive; PME-1 inh: inactive; pPAFAH FP inh: inactive

What do the screens show for `O=P(CCl)(Nc1ccccc1)C(Cl)(Cl)Cl` (stereo not given)?
PAD4 FP inh: inactive; PME-1 inh: 30; GSTO1 counter: inactive; Fam108B inh: inactive; pPAFAH FP inh: inactive

What do the screens show for `COc1ccc(OC)c(N2Cc3ccccc3C2=N)c1`?
PAD4 FP inh: inactive; PME-1 inh: inactive; GSTO1 counter: inactive; Fam108B inh: inactive; pPAFAH FP inh: inactive

Results for CN1/C(=C\C=C\C2=[N+](C)c3ccc4ccccc4c3C2(C)C)C(C)(C)c2ccccc21 ?
PAD4 FP inh: 119; PME-1 inh: 179; GSTO1 counter: inactive; Fam108B inh: inactive; pPAFAH FP inh: inactive

Results for O=C1CN(C(=O)COC(=O)Cc2ccccc2)c2ccccc2N1 ?
PAD4 FP inh: inactive; PME-1 inh: inactive; GSTO1 counter: 35; Fam108B inh: inactive; pPAFAH FP inh: inactive

Results for Oc1c(Br)c(Br)c(Br)c(Br)c1Br ?
PAD4 FP inh: inactive; PME-1 inh: 75; pPAFAH FP inh: 32

How did COc1cccc(CCNCc2ccc(SC)cc2)c1 do in these assays?
PAD4 FP inh: inactive; PME-1 inh: inactive; GSTO1 counter: inactive; Fam108B inh: inactive; pPAFAH FP inh: inactive

Results for CCCCCn1c(NC(=O)c2ccco2)c(C(=O)OCC)c2nc3ccccc3nc21 ?
PAD4 FP inh: inactive; PME-1 inh: inactive; GSTO1 counter: 74; Fam108B inh: inactive; pPAFAH FP inh: inactive

How did Cc1ccc(C2=CCNCC2)cc1 do in these assays?
PAD4 FP inh: inactive; PME-1 inh: inactive; GSTO1 counter: inactive; Fam108B inh: inactive; pPAFAH FP inh: inactive

Results for COc1ccc(C(=O)NC(=S)N2C[C@H]3C[C@H](C2)c2cccc(=O)n2C3)cc1 ?
PAD4 FP inh: inactive; PME-1 inh: inactive; GSTO1 counter: inactive; Fam108B inh: inactive; pPAFAH FP inh: inactive

Results for CC(C)CC12CN3CCN(CC(C3)C1O)C2 (stereo not given) ?
PAD4 FP inh: inactive; PME-1 inh: inactive; GSTO1 counter: inactive; Fam108B inh: inactive; pPAFAH FP inh: inactive

What do the screens show for `O=C(O)C(Br)CBr` (stereo not given)?
PAD4 FP inh: inactive; PME-1 inh: inactive; pPAFAH FP inh: inactive

What do the screens show for `Cc1ccccc1NP(=O)(Oc1ccccc1F)Oc1ccccc1F`?
PAD4 FP inh: inactive; PME-1 inh: 39; GSTO1 counter: inactive; Fam108B inh: inactive; pPAFAH FP inh: inactive

What do the screens show for `N#CC(C#N)=NNc1ccc(S(N)(=O)=O)cc1`?
PAD4 FP inh: inactive; PME-1 inh: inactive; GSTO1 counter: inactive; Fam108B inh: inactive; pPAFAH FP inh: 30

What do the screens show for `Cc1ccc(C2C(=O)NC(=O)NC2=O)cc1`?
PAD4 FP inh: inactive; PME-1 inh: inactive; GSTO1 counter: inactive; Fam108B inh: inactive; pPAFAH FP inh: inactive

Results for NP(=O)(Oc1ccc(Cl)cc1)Oc1ccc(Cl)cc1 ?
PAD4 FP inh: inactive; PME-1 inh: 71; GSTO1 counter: inactive; Fam108B inh: inactive; pPAFAH FP inh: inactive

How did Nc1c(C(=O)NC2CCCC2)c2nc3ccccc3nc2n1CC1CCCO1 (stereo not given) do in these assays?
PAD4 FP inh: 19; PME-1 inh: inactive; GSTO1 counter: 66; Fam108B inh: inactive; pPAFAH FP inh: inactive

Results for CCCCC/C=C\C/C=C\C/C=C\C/C=C\CCCC(=O)Nc1ccc(O)cc1 ?
PAD4 FP inh: inactive; PME-1 inh: inactive; GSTO1 counter: inactive; Fam108B inh: inactive; pPAFAH FP inh: 36

What do the screens show for `O=C(c1ccc(-c2ccccc2)cc1)C1CCCN(Cc2ccn[nH]2)C1` (stereo not given)?
PAD4 FP inh: inactive; PME-1 inh: inactive; GSTO1 counter: inactive; Fam108B inh: inactive; pPAFAH FP inh: inactive

What do the screens show for `O=C(Nc1ccc(Cl)cc1C(=O)c1ccccc1)c1ccccc1`?
PAD4 FP inh: inactive; PME-1 inh: inactive; GSTO1 counter: inactive; Fam108B inh: inactive; pPAFAH FP inh: 29
